Source: PubChem BioAssay AID1159580 (chemical genetic matrix, 2015)
“And” between values parts separate entries of the source, which are not always exact repeats. Equal entries are not always repeated. The campaign covered roughly 5,500 compounds. About 2,000 (36%) were called active. Inconclusive results (about 18%) are left out. Rule as the data show it: active = normalized growth mostly below about 0.91 (no sharp cut-off); inconclusive = no clear call, values can overlap the other calls; inactive = mostly above about 0.92. Some of the results follow.

Assay: chemical genetic growth profiling, strain panel (AID 1159580);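 also: tested at 20 µM; growth read once vehicle control cultures reached saturation at 30 °C; 1 = growth at the plate median or of vehicle wells; lower values mean less growth of the strain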
Details: S. cerevisiae deletion strains, growth OD

Measured: normalized growth

COc1ccc(Cc2nccc3cc(OC)c(OC)cc23)cc1OC
inactive: locus YAL021C, strain ccr4, stronger effect = lower value 1.04 | locus YAL026C, strain drs2, stronger effect = lower value 1 | locus YAL030W, strain snc1, stronger effect = lower value 1 | locus YAL040C, strain CLN3, stronger effect = lower value 0.983 | locus YBL061C, strain skt5, stronger effect = lower value 1 | locus YBR009C, strain hhf1, stronger effect = lower value 0.995 | locus YBR021W, strain FUR4, stronger effect = lower value 1.01 | locus YBR023C, strain chs3, stronger effect = lower value 1.01 | locus YBR171W, strain sec66, stronger effect = lower value 1.01 | locus YBR229C, strain ROT2, stronger effect = lower value 1.01 | locus YBR231C, strain swc5, stronger effect = lower value 0.998 | locus YBR279W, strain paf1, stronger effect = lower value 1.01 | locus YCL011C, strain gbp2, stronger effect = lower value 1.01 | locus YCL016C, strain dcc1, stronger effect = lower value 1.01 | locus YCL029C, strain bik1, stronger effect = lower value 0.992 | locus YCL061C, strain MRC1 (second series), stronger effect = lower value 1 | locus YCL061C, strain MRC1, stronger effect = lower value 1 | locus YCL069W, strain vba3, stronger effect = lower value 1 | locus YCR088W, strain abp1, stronger effect = lower value 1.01 | locus YDL005C, strain med2, stronger effect = lower value 0.994 | locus YDL035C, strain GPR1, stronger effect = lower value 1.01 | locus YDL040C, strain nat1, stronger effect = lower value 0.998 | locus YDL074C, strain BRE1, stronger effect = lower value 1.02 | locus YDL101C, strain DUN1, stronger effect = lower value 1.01 | locus YDL134C, strain PPH21, stronger effect = lower value 1.01 | locus YDL185W, strain tfp1, stronger effect = lower value 0.992 | locus YDL192W, strain arf1, stronger effect = lower value 0.989 | locus YDR001C, strain nth1, stronger effect = lower value 0.999 | locus YDR069C, strain doa4, stronger effect = lower value 0.989 | locus YDR101C, strain arx1, stronger effect = lower value 0.996 | locus YDR137W, strain rgp1, stronger effect = lower value 1.03 | locus YDR150W, strain NUM1, stronger effect = lower value 1.02 | locus YDR159W, strain sac3, stronger effect = lower value 0.962 | locus YDR162C, strain NBP2, stronger effect = lower value 1 | locus YDR195W, strain ref2 0.981 | locus YDR297W, strain sur2, stronger effect = lower value 1 | locus YDR318W, strain mcm21, stronger effect = lower value 0.976 | locus YDR334W, strain swr1, stronger effect = lower value 1.01 | locus YDR335W, strain msn5, stronger effect = lower value 0.999 | locus YDR363W, strain ESC2, stronger effect = lower value 0.988 | locus YDR388W, stronger effect = lower value 0.993 | locus YDR392W, strain spt3, stronger effect = lower value 0.921 | locus YDR502C, strain sam2, stronger effect = lower value 0.986 | locus YEL003W, strain gim4, stronger effect = lower value 0.996 | locus YEL037C, strain rad23, stronger effect = lower value 1 | locus YEL061C, strain CIN8 (second series), stronger effect = lower value 1 | locus YEL061C, strain CIN8, stronger effect = lower value 1.01 | locus YER002W, strain NOP16, stronger effect = lower value 0.994 | locus YER015W, strain faa2, stronger effect = lower value 1 | locus YER016W, strain bim1, stronger effect = lower value 0.996 | locus YER110C, stronger effect = lower value 0.988 | locus YER111C, strain swi4, stronger effect = lower value 1.01 | locus YER155C, strain BEM2 (second series), stronger effect = lower value 0.987 | locus YER155C, strain BEM2, stronger effect = lower value 1.01 | locus YER167W, strain BCK2, stronger effect = lower value 1.01 | locus YFR010W, strain ubp6, stronger effect = lower value 0.998 | locus YGL078C, strain dbp3, stronger effect = lower value 0.99 | locus YGL086W, strain mad1, stronger effect = lower value 0.994 | locus YGL167C, strain pmr1, stronger effect = lower value 0.998 | locus YGL173C, strain kem1, stronger effect = lower value 0.999 | locus YGL227W, strain vid30, stronger effect = lower value 1 | locus YGL240W, strain doc1, stronger effect = lower value 0.967 | locus YGL248W, strain PDE1, stronger effect = lower value 1.01 | locus YGL253W, strain hxk2, stronger effect = lower value 1.01 | locus YGR078C, strain PAC10, stronger effect = lower value 0.975 | locus YGR135W, strain pre9, stronger effect = lower value 0.977 | locus YGR229C, strain SMI1, stronger effect = lower value 0.995 and 0.994 | locus YGR252W, strain gcn5, stronger effect = lower value 0.949 | locus YHR013C, strain ard1, stronger effect = lower value 1.07 | locus YHR027C, strain rpn1, stronger effect = lower value 0.998 | locus YHR030C, strain SLT2, stronger effect = lower value 1.02 and 0.98 | locus YHR079C, strain IRE1 (second series), stronger effect = lower value 0.985 | locus YHR079C, strain IRE1, stronger effect = lower value 0.972 | locus YHR094C, strain hxt1, stronger effect = lower value 0.992 | locus YHR129C, strain ARP1, stronger effect = lower value 1.02 | locus YHR142W, strain chs7, stronger effect = lower value 0.998 | locus YHR200W, strain rpn10, stronger effect = lower value 0.99 | locus YIL066C, strain RNR3, stronger effect = lower value 1.01 | locus YIL073C, strain SPO22, stronger effect = lower value 0.957 | locus YIL125W, strain kgd1, stronger effect = lower value 0.991 | locus YIR030C, strain dcg1, stronger effect = lower value 0.983 | locus YJL092W, strain hpr5, stronger effect = lower value 1 | locus YJL095W, strain BCK1 (second series), stronger effect = lower value 1 | locus YJL095W, strain BCK1, stronger effect = lower value 1.03 and 0.985 | locus YJL115W, strain asf1, stronger effect = lower value 1 | locus YJL129C, strain trk1, stronger effect = lower value 0.985 | locus YJL134W, strain LCB3, stronger effect = lower value 1.01 | locus YJL154C, strain vps35, stronger effect = lower value 1 | locus YJL164C, strain tpk1, stronger effect = lower value 0.996 | locus YJL166W, strain qcr8, stronger effect = lower value 1.01 | locus YJL168C, strain set2, stronger effect = lower value 0.995 | locus YJL187C, strain SWE1 (second series), stronger effect = lower value 1.01 | locus YJL187C, strain SWE1, stronger effect = lower value 0.996 | locus YJR043C, strain POL32, stronger effect = lower value 1.01
